Results as given in PubChem BioAssay (NCATS).
Inconclusive results are not listed. Calls of active or inactive are those of the source. Calls follow the shape of the dose curve; as a rule, active = well fitted inhibition curve with a large enough effect; inconclusive = small, poorly fitted or top-dose-only effect; inactive = flat fitted curve, though single readings scatter. Where a SMILES comes first, the peptide text is derived from it.

Key:
CRL-7250 = normal cell line; experiment: Cytotoxic Profiling of Annotated Libraries Using Quantitative High-Throughput Screening (AID 1296008); settings: Five cell lines viability, CellTiter-Glo ATP luminescence, 48-72 h; max response: active compounds read low; as to max response: % is scaled to controls: 0 for no effect and ±100 for the full control effect
Outline: (§1)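 Cytotoxicity was measured as CellTiter-Glo ATP luminescence, read after 10 min at room temperature. Compound treatment of the cells lasted 48 or 72 hr at 37 degrees Celsius in a qHTS format.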

HEK293 = experiment: as above; settings: Five cell lines viability, CellTiter-Glo ATP luminescence, 48-72 h; max response: active compounds read low
Outline: as §1

HaCat [1] = experiment: as above; settings: Five cell lines viability, CellTiter-Glo ATP luminescence, 48-72 h; max response: active compounds read low
Outline: as §1

KB-3-1 = experiment: as above; settings: Five cell lines viability, CellTiter-Glo ATP luminescence, 48-72 h; max response: active compounds read low
Outline: as §1

NIH3T3 = experiment: as above; settings: Five cell lines viability, CellTiter-Glo ATP luminescence, 48-72 h; max response: active compounds read low
Outline: as §1

HACAT [2] = experiment: qHTS assay to identify novel small-molecules to repurpose for Merkel cell carcinoma treatment (AID 1296009); settings: MCC and control cell lines, CellTiter-Glo viability, 72 h; at 44.8 µM (top of the series) unless noted
Outline: (§2)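 After compound transfer in DMSO, plates were kept 72 hr at 37 degree celsius. Luminescent ATP signal from CellTiter-Glo served as viability measure, normalized against DMSO and no-cell controls.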

HEK293T = experiment: as above; settings: MCC and control cell lines, CellTiter-Glo viability, 72 h; at 44.8 µM (top of the series) unless noted
Outline: as §2

Measured: max response
Also: nearly all actives have a fitted effect of over 60% in size.

O=C(/C=C/c1ccccc1)O[C@@H]1[C@@H](CO)O[C@@](CO)(O[C@H]2O[C@H](CO)[C@@H](O)[C@H](O)[C@H]2O)[C@H]1O
inactive: CRL-7250 | HEK293 0.967% | HaCat [1] | KB-3-1 -2.31% | NIH3T3 2.88% | HACAT [2] inactive [at 17.4 µM]

CC1=CC(=O)CC(C)(C)C1CCC(C)O[C@@H]1O[C@H](CO)[C@@H](O)[C@H](O)[C@H]1O (stereo not given in full)
inactive: CRL-7250 | HEK293 3.44% | HaCat [1] | KB-3-1 5.09% | NIH3T3 0.902% | HACAT [2]

CC(=O)/C=C/C1C(C)CC(O[C@@H]2O[C@H](CO)[C@@H](O)[C@H](O)[C@H]2O)CC1(C)C (stereo not given in full)
inactive: CRL-7250 | HEK293 3.69% | HaCat [1] | KB-3-1 | NIH3T3 | HACAT [2]

C=C1C(O)C(OC(=O)c2ccccc2)C2C(C)(C(=O)O)CCCC2(C)C1CC/C(C)=C\CO (stereo not given)
inactive: CRL-7250 -4.65% | HEK293 -1.62% | HaCat [1] | KB-3-1 5.47% | NIH3T3 | HACAT [2] inactive [at 17.4 µM]

O=C(/C=C/c1ccc(O)cc1)OC[C@H]1O[C@@H](O/C(=C\c2ccccc2)C(=O)O)[C@H](O)[C@@H](O)[C@@H]1O
inactive: CRL-7250 | HEK293 -7.06% | HaCat [1] | KB-3-1 | NIH3T3 4.52% | HACAT [2] inactive [at 17.4 µM]

CCC(C)/C=C(C)/C=C/C1=CC2=C(Cl)C(=O)C(C)(OC(C)=O)C(=O)C2=CN1C(CCC(=O)O)C(=O)O (stereo not given)
inactive: CRL-7250 -2.2% | HEK293 -1.69% | HaCat [1] | KB-3-1 | NIH3T3 | HACAT [2] inactive [at 17.4 µM]

CC[C@H]1OC(=O)[C@H](C)C(=O)[C@H](C)[C@@H](OC2O[C@H](C)C[C@H](N(C)C)[C@H]2O)[C@@H](C)C[C@@H](C)C(=O)/C=C/[C@]1(C)O (stereo not given in full)
inactive: CRL-7250 -0.333% | HEK293 -11.3% | HaCat [1] | KB-3-1 7.73% | NIH3T3 | HACAT [2] inactive [at 17.4 µM]

O=C(O[C@H]1[C@H](Oc2ccc(O)cc2CO)O[C@H](CO)[C@@H](O)[C@@H]1O)c1ccccc1
inactive: CRL-7250 -4.77% | HEK293 -1.69% | HaCat [1] | KB-3-1 | NIH3T3 2.07% | HACAT [2] inactive [at 17.4 µM]

Cc1ccc(-n2nc(C(C)(C)C)cc2NC(=O)Nc2cc(COc3cccnc3)[nH]n2)cc1
inactive: CRL-7250 -4.33% | HEK293 -3.79% | HaCat [1] | KB-3-1 | NIH3T3 | HACAT [2]

COC(=O)C1(O)C(OC(C)=O)CCC2C3(CC(c4ccoc4)OC3=O)C(C)=CCC21C(=O)OC (stereo not given)
inactive: CRL-7250 -2.77% | HEK293 4.98% | HaCat [1] | KB-3-1 9.04% | NIH3T3 | HACAT [2] inactive [at 17.4 µM]

c1cc(-c2cc(C3CCNCC3)[nH]n2)ccn1
inactive: CRL-7250 -3.47% | HEK293 -20.2% | HaCat [1] | KB-3-1 2.66% | NIH3T3 | HACAT [2] inactive [at 17.4 µM]

COc1ccc(CC(=O)NCc2ccccc2-c2ccccc2C(=O)NCCc2cccnc2)cc1
inactive: CRL-7250 -3.16% | HEK293 -0.81% | HaCat [1] | KB-3-1 -4.64% | NIH3T3 | HACAT [2]

CC1=CCC[C@@H]2[C@@](C)(CCc3ccoc3)[C@H](C(=O)O)CC[C@@]12C
inactive: CRL-7250 -0.266% | HEK293 -0.612% | HaCat [1] | KB-3-1 -0.465% | NIH3T3 -9.18% | HACAT [2]

CCN1CCN(C(=O)N[C@@H](C(=O)N[C@@H]2C(=O)N3[C@@H]2SC(C)(C)[C@@H]3C(=O)O)c2ccccc2)C(=O)C1=O
inactive: CRL-7250 -7% | HEK293 -6.17% | HaCat [1] | KB-3-1 | NIH3T3 | HACAT [2]

CC1CCC2(C)CCC3(C)C(=CCC4C5(C)CCC(O)C(C)(C(=O)O)C5CCC43C)C2C1C (stereo not given)
inactive: CRL-7250 | HEK293 -6.34% | HaCat [1] | KB-3-1 8.86% | NIH3T3 4.66% | HACAT [2] inactive [at 17.4 µM]

CSCC[C@H](NC(=O)[C@H](CO)NC(=O)[C@H](CCC(=O)O)NC(C)=O)C(=O)N[C@H](C=O)CC(=O)O (Ac-ESMD-aldehyde)
inactive: CRL-7250 3.88% | HEK293 0.953% | HaCat [1] | KB-3-1 2.69% | NIH3T3 -20.7% | HACAT [2] inactive [at 9.27 µM]

COc1cc(C(CO)C(OC2OC(CO)C(O)C(O)C2O)c2ccc(O)c(OC)c2)ccc1O (stereo not given)
inactive: CRL-7250 | HEK293 -2.64% | HaCat [1] | KB-3-1 3.11% | NIH3T3 | HACAT [2] inactive [at 17.4 µM]

COc1ccc(Oc2c(Cl)cnn(C3c4ccccc4-c4ccccc43)c2=O)cc1
inactive: CRL-7250 -3.95% | HEK293 -2.77% | HaCat [1] | KB-3-1 -2.29% | NIH3T3 | HACAT [2]

C[C@@H]1O[C@@H](O[C@@H]2[C@@H](O)[C@H](O[C@@H]3[C@@H](O)[C@@H](O)[C@H](O[C@H]4[C@H](OC(=O)[C@]56CCC(C)(C)C[C@H]5C5=CCC7[C@@]8(C)C[C@H](O)[C@H](O[C@@H]9O[C@H](C(=O)O)[C@@H](O)[C@H](O)[C@H]9O)[C@@](C)(CO)C8[C@H](O)C[C@@]7(C)[C@]5(C)C[C@H]6O)O[C@@H](CO)[C@@H]4O)O[C@H]3C)OC[C@H]2O)[C@H](O)[C@H](O)[C@H]1O (stereo not given in full)
inactive: CRL-7250 0.0733% | HEK293 1.63% | HaCat [1] | KB-3-1 | NIH3T3 | HACAT [2] inactive [at 9.27 µM]

COc1cc(O)cc2c1C(=O)OC(C)CCCCCCC2 (stereo not given)
inactive: CRL-7250 0.54% | HEK293 -6.62% | HaCat [1] | KB-3-1 | NIH3T3 -11.2% | HACAT [2]

CC1(C(=O)O)CCCC2(C)C3CCC4CC3(CCC12)CC4(O)CO (stereo not given)
inactive: CRL-7250 1.56% | HEK293 -16.5% | HaCat [1] | KB-3-1 5.7% | NIH3T3 0.753% | HACAT [2]

CC(C)(O)c1ccc2c(c1)C(=O)C[C@H]1[C@](C)(C(=O)O)CCC[C@]21C
inactive: CRL-7250 -1.21% | HEK293 -10.2% | HaCat [1] | KB-3-1 5.87% | NIH3T3 | HACAT [2]

Cn1cc(-c2c[nH]c3ncnc(N4CCOCC4)c23)cn1
inactive: CRL-7250 0.569% | HEK293 -23.9% | HaCat [1] | KB-3-1 | NIH3T3 | HACAT [2]

OC[C@@]1(O)CO[C@H](OC[C@H]2O[C@@H](OCCc3ccccc3)[C@H](O)[C@@H](O)[C@@H]2O)[C@@H]1O
inactive: CRL-7250 -3.48% | HEK293 -5.84% | HaCat [1] | KB-3-1 -0.728% | NIH3T3 5% | HACAT [2] inactive [at 17.4 µM]

CC(C)C1CCC(CO)=CC1/C=C(\CO)C(=O)OCC1(O)CCC(C(C)C)C2C=C(C(=O)O)COC(=O)C21 (stereo not given)
inactive: CRL-7250 | HEK293 | HaCat [1] -2.47% | KB-3-1 | NIH3T3 -0.853% | HEK293T inactive [at 17.4 µM]

CC(C)c1ccc2c(c1)CCC1[C@](C)(C(=O)O)CCC[C@]21C (stereo not given in full)
inactive: CRL-7250 | HEK293 2.37% | HaCat [1] | KB-3-1 -0.955% | NIH3T3 | HACAT [2]

COc1cc(/C=C/C(=O)O[C@@H]2O[C@H](CO)[C@@H](O)[C@H](O)[C@H]2O)ccc1O
inactive: CRL-7250 2.76% | HEK293 | HaCat [1] 3.8% | KB-3-1 -1.87% | NIH3T3 0.679% | HEK293T

O=C1NC(=O)/C(=C/c2cccc(C(F)(F)F)c2)S1
inactive: CRL-7250 | HEK293 | HaCat [1] 3.45% | KB-3-1 -2.21% | NIH3T3 4.34% | HEK293T

COC(=O)C1=CO[C@@H](O[C@@H]2O[C@H](CO)[C@@H](O)[C@H](O)[C@H]2O)[C@@H]2[C@@H](CO)[C@@H](O)C(O)[C@H]12 (stereo not given in full)
inactive: CRL-7250 | HEK293 -5.81% | HaCat [1] | KB-3-1 | NIH3T3 1.79% | HACAT [2] inactive [at 17.4 µM]

CC1OC(O[C@@H]2[C@H](O)[C@@H](OC3OC(CO)C(O)C(O)C3O)[C@H](OC(=O)[C@]34CCC(C)(C)C[C@H]3C3=CCC5[C@@]6(C)CC[C@H](O[C@@H]7O[C@H](C(=O)O)[C@@H](O)[C@H](O[C@@H]8OC[C@@H](O)[C@H](O)[C@H]8O)[C@H]7O[C@@H]7O[C@H](CO)[C@H](O)[C@H](O)[C@H]7O)[C@@](C)(C=O)C6CC[C@@]5(C)[C@]3(C)C[C@H]4O)O[C@@H]2C)C(O)C(O)C1OC1OCC(O)C(O)C1O (stereo not given in full)
inactive: CRL-7250 -3.77% | HEK293 -1.1% | HaCat [1] | KB-3-1 | NIH3T3 | HACAT [2] inactive [at 4.96 µM]

CC1CCC23COC(=O)C2=CC(O)CC3C1(C)CCc1ccoc1 (stereo not given)
inactive: CRL-7250 1.42% | HEK293 | HaCat [1] -3.63% | KB-3-1 -2.5% | NIH3T3 -7.2% | HEK293T

C/C=C/C=C/C=C/C(=O)O[C@@H]1[C@@H](OC)C2=C(C(=O)N(C(CCC(=O)O)C(=O)O)C2)[C@@]2(C)CCCC(C)(C)[C@H]12 (stereo not given in full)
inactive: CRL-7250 -4.83% | HEK293 | HaCat [1] -8.01% | KB-3-1 0.124% | NIH3T3 -12.6% | HEK293T inactive [at 17.4 µM]

C=C1CC[C@@H]2C(C)(C)CCC[C@@]2(C)[C@@H]1CC/C(=C/C(=O)OC)COC(C)=O
inactive: CRL-7250 -1.64% | HEK293 -16.3% | HaCat [1] | KB-3-1 -9.17% | NIH3T3 | HACAT [2]

CC[C@H](C)[C@H](NC(=O)[C@H](Cc1ccc(O)cc1)NC(=O)[C@@H](N)C(C)C)C(=O)N[C@@H](Cc1cnc[nH]1)C(=O)N1CCC[C@H]1C(=O)N[C@@H](Cc1ccccc1)C(=O)O
inactive: CRL-7250 | HEK293 0.716% | HaCat [1] | KB-3-1 | NIH3T3 | HACAT [2] inactive [at 4.96 µM]

COC(=O)[C@]1(C)CCC[C@@]2(C)C(=O)CC[C@H]3C(=O)C=C(CC[C@@H]21)C3O (stereo not given in full)
inactive: CRL-7250 -8.93% | HEK293 -5.09% | HaCat [1] | KB-3-1 -0.869% | NIH3T3 1.41% | HACAT [2]
